According to PubChem BioAssay AID485364 (National Center for Advancing Translational Sciences (NCATS), 2010):
The whole screen tested about 360,000 compounds, of which about 11,000 (3.1%) were called active. Entries that show only a call come without a potency. Not shown: some 4% with an inconclusive outcome. Calls come from the whole dose curve; as a rule, active = well fitted inhibition curve with a large enough effect; inconclusive = small, poorly fitted or top-dose-only effect; inactive = no such curve, though single readings can be large or run the other way. For the sample, actives were picked, then their nearest neighbours and some compounds at random.

molecular target: Schistosoma mansoni thioredoxin glutathione reductase (TGR) (UniProt Q962Y6); assay: qHTS Assay for the Inhibitors of Schistosoma Mansoni Peroxiredoxins; conditions: purified TGR, DTNB reduction, TNB absorbance 405 nm; series mostly up to 114 µM; note: nearly all actives have a fitted effect of over 60% in size
Outline: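 TGR 20 nM + NADPH 100 uM (dispensed conc.), cpd preinc 15 min RT; start with NADPH (500 uM addition) then DTNB (15 mM addition). Kinetic TNB absorbance, 405 nm filter. Four-parameter Hill fit across titration.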
Potency is the fitted concentration of half-maximal effect.

| SMILES | Potency |
| --- | --- |
| CC(C)C(=O)NCC(c1cccs1)S(=O)(=O)c1ccc(F)cc1 (centres undefined) | inactive |
| COc1ccc(C(CC(=O)N2CCN(c3ccccc3)CC2)c2c(O)cc(OC)cc2OC)cc1 (centres undefined) | inactive |
| CC(=O)Nc1ccc(NC(=O)CCCc2nc(-c3ccc(C(C)(C)C)cc3)no2)cc1 | inactive |
| CC(=O)C1=C(C)NC(=O)NC1c1ccc2c(c1)OCO2 (centres undefined) | inactive |
| O=C(NCC12CC3CC(CC(C3)C1)C2)c1cc2nc(-c3ccccc3)cc(C(F)(F)F)n2n1 | inactive |
| Cc1c(Cl)cccc1NC(=O)Nc1ccc(C(=O)N2CCCC2)cc1 | inactive |
| O=C(NN1C(=O)C2C3C=CC(O3)C2C1=O)c1ccccc1 (centres undefined) | 20 µM (active) |
| Cc1cccc(CSc2nc3ccncc3n2CC(=O)N(C)C2CCCCC2)c1 | inactive |
| CCN1CCC(N(Cc2ccc(F)cc2)C(=O)Nc2cc(C)ccc2C)CC1 | inactive |
| O=C(OCN1C(=O)c2ccccc2C1=O)/C(=C\c1ccco1)NC(=O)c1ccccc1 | inactive |
| COc1ccc(NC(=O)CCc2nnc3n(CC(C)C)c(=O)c4ccccc4n23)cc1OC | inactive |
| Cc1cc(C)nc(SC(C)C(=O)N/N=C/c2cccs2)n1 (centres undefined) | inactive |
| Cc1ccc2c(c1)=C/C(=C\c1c(O)[nH]c(=O)[nH]c1=O)C(=O)N=2 | 14.1 µM (active) |
| COc1cccc(S(=O)(=O)NCc2ccc(C(=O)NCc3ccccn3)cc2)c1 | inactive |
| CCC(C)n1c(-c2cc(OC)c(OC)c(OC)c2)nc2nc3ccccc3nc21 (centres undefined) | inactive |
| Cc1cccc(OP(=O)(Nc2c(C)n(C)n(-c3ccccc3)c2=O)Oc2cccc(C)c2)c1 | inactive |
| CCOC(=O)c1cc2c(=O)n3ccccc3nc2n(CC2CCCO2)c1=NC(=O)c1ccccc1F (centres undefined) | inactive |
| COc1ccc(N2CCN(C3CC(=O)N(c4ccc5c(c4)OCCO5)C3=O)CC2)cc1 (centres undefined) | inactive |
| O=C(NCc1ccccc1Cl)c1cccn1-c1nnc(N2CCCCC2)s1 | inactive |
| O=C1CCCC(O)=C1N=Nc1ccc(S(=O)(=O)N2CCOCC2)cc1 | 44.7 µM (active) |
| COc1ccc(N2C(=O)CC(N3CCC(C(N)=O)CC3)C2=O)cc1 (centres undefined) | 14.1 µM (active) |
| C[C@@]12C(=O)N(c3cccc(Br)c3)C(=O)N1[C@H](c1ccc(Cl)cc1)[C@@H]1C(=O)N(C3CCCCC3)C(=O)[C@@H]12 | inactive |
| C#CC(C)(CC)NC(=O)Cn1nnc(-c2ccc(OCc3c(F)cccc3Cl)cc2)n1 (centres undefined) | inactive |
| CCOc1ccccc1C(=O)NCC(c1ccc(N(C)C)cc1)N1CCCC1 (centres undefined) | inactive |
| CCOc1cc(NC(=O)CCl)c(OCC)cc1NC(C)=O | 44.7 µM (active) |

| SMILES | Potency |
| --- | --- |
| C#CCOc1ccc(C2CC(=O)Nc3c2c(C)nn3-c2nc(C)cc(C)n2)cc1 (centres undefined) | inactive |
| COc1ccccc1CNC(=O)CCCn1c(=O)c2ccccc2n(CC(=O)Nc2ccc(C)cc2Cl)c1=O | inactive |
| CCCCN(CC)C(=O)c1ccc2c(c1)OCO2 | inactive |
| COc1ccc(NC(=O)Nc2cccc(-c3noc(C)n3)c2)cc1 | inactive |
| CCOC(=O)c1ccc(COC(=O)c2cc(=O)[nH]c3ccccc23)o1 | inactive |
| CC1CN(C(=O)N2CCC(C(=O)NCc3cccs3)CC2)c2ccccc2O1 (centres undefined) | inactive |
| Cn1c(=O)c2c(nc(SCC(=O)Nc3ccc(F)cc3)n2Cc2ccc(Cl)cc2)n(C)c1=O | inactive |
| Cc1c2cnn(CC(=O)NCCCN3CC(C)CC(C)C3)c(=O)c2c(C)n1Cc1ccc(Cl)cc1 (centres undefined) | inactive |
| CCOC(=O)CN(C)Cc1c[nH]c2ccccc12 | 35.5 µM (active) |
| Cc1cccn2c(=O)c3cc(C#N)c(=O)n(CCCN4CCOCC4)c3nc12 | 25.1 µM (active) |
| Cc1ccc(C)c(S(=O)(=O)n2cnc3ccccc32)c1 | inactive |
| COC(=O)c1cc(C)sc1NC(=O)CC1Nc2ccccc2NC1=O (centres undefined) | inactive |
| CNc1nnc(-c2ccco2)s1 | inactive |
| O=C1c2ccccc2C(=O)N1CCOc1ccc(F)cc1 | inactive |
| CCC1CCCCN1C(=S)Nc1ccc(C(C)=O)cc1 (centres undefined) | inactive |
| Cc1ccc(NC(=O)C(=O)NCC(c2cccnc2)N2CCOCC2)cc1 (centres undefined) | inactive |
| CCCNC(=O)C1CCC(Cn2c(=O)c3sccc3n(Cc3ccccc3F)c2=O)CC1 (centres undefined) | inactive |
| CCOc1ccc(N2C(=O)CN(c3cccc4ccccc34)C2=S)cc1 | inactive |
| Cc1ccc(Nc2c(-c3ccc(C)cc3)nc3cnccn23)cc1 | inactive |
| Cc1ccc(F)cc1S(=O)(=O)N1CCC(c2nc3ccccc3s2)CC1 | inactive |
| Fc1cc(Br)ccc1NC(=S)Nc1cccnc1 | 10 µM (active) |
| CCN(CC)S(=O)(=O)c1ccc(C(=O)N=c2sc3cccc(OC)c3n2C)cc1 | inactive |
| CCCc1nn2c(=O)cc(COC(=O)c3ccc(NC(=O)COc4ccc(F)cc4)cc3)nc2s1 | inactive |
| O=C(C1CCC(Cn2c(=O)c3sccc3n(Cc3ccccc3F)c2=O)CC1)N1CCCCC1 (centres undefined) | inactive |
| CCC(=NCc1ccco1)c1c(O)n(Cc2ccccc2)c(=O)[nH]c1=O | 28.2 µM (active) |

| SMILES | Potency |
| --- | --- |
| CC1C(=O)Nc2ccc(S(=O)(=O)N3CCN(c4ccccc4F)CC3)cc2NC1=O (centres undefined) | inactive |
| Cc1ccc(NC(=O)c2oc3ccc(S(=O)(=O)N4CCCCC4)cc3c2C)cc1Cl | inactive |
| c1coc(-c2nc3nc4ccccc4n3nc2-c2ccco2)c1 | 44.7 µM (active) |
| COc1cccc(CNC(=O)C2CCN(S(=O)(=O)c3ccc4c(ccn4C)c3)CC2)c1 | inactive |
| CN(CCOc1ccccc1)C(=O)c1cc(COc2c(F)cccc2F)on1 | inactive |
| CCc1cc(CNC(=O)CC2C(=O)NCCN2Cc2ccccc2C(F)(F)F)on1 (centres undefined) | 35.5 µM (active) |
| CN1CCN(C(=O)C2=C[C@H](c3ccc4c(c3)OCO4)C[C@H](OCc3ccc(CO)cc3)O2)CC1 | inactive |
| Cn1sc(=O)c2cc(S(=O)(=O)NC3CC3)ccc21 | 1.58 µM (active) |
| Cc1coc2c(O)cc3c(c12)OC1(N2CCCCC2)C(=O)NCCCC31 (centres undefined) | 17.8 µM (active) |
| COC(=O)c1cc(NC(=O)c2cnc(SC)nc2-c2ccccc2)cc(C(=O)OC)c1 | inactive |
| CCc1ccc(S(=O)(=O)n2ccnc2)cc1 | inactive |
| Cc1ccccc1Nc1nn2c(=O)c3ccc(C(=O)NCCc4ccc(Cl)cc4)cc3nc2s1 | inactive |
| O=C1NC(=O)N(c2ccccc2)C(=O)/C1=C/c1ccc([N+](=O)[O-])s1 | 5.62 µM (active) |
| CCOC(=O)N1CCc2c(sc3c2c(=O)n(-c2ccc(CC)cc2)c(=O)n3C)C1 | inactive |
| COC(=O)c1ccc(NC(=O)c2cc(S(=O)(=O)N3CCC(C)CC3)cn2C)cc1 | inactive |
| Cc1ccc(C(=O)N2c3ncnn3C3(CCCCC3)[C@@H]3CCCC[C@@H]32)cc1 | inactive |
| CC(C)CNc1ncnc2c1nnn2C | inactive |
| O=c1[nH]c2ccccc2n2c(-c3ccccc3)nnc12 | 0.1 µM (active) |
| O=C(NCc1ccco1)c1nc2ncccn2n1 | inactive |
| COc1cccc(NC(C)=[N+](C)CCNS(=O)(=O)c2ccc(Cl)cc2)c1 | 31.6 µM (active) |
| COc1ccc2c(c1)c(N1CCCC1=O)c(C(=O)Nc1ccc(OC)c(Cl)c1)n2C | inactive |
| O=C(CC1C(=O)NCCN1Cc1ccc(-c2ccccc2)cc1)NCC1CCOCC1 (centres undefined) | inactive |
| Cc1ccc(NC(=O)c2cc(-c3ccc(C)o3)nc3ccccc23)nc1 | 11.2 µM (active) |
| COc1ccc(-c2[nH]c3c(c2-c2c(-n4cccc4)n(C)c(=O)n(C)c2=O)c(=O)n(C)c(=O)n3C)cc1 | inactive |
| Cc1cccc(-n2ccnc2SCC(=O)Nc2cccc3ccccc23)c1C | inactive |

| SMILES | Potency |
| --- | --- |
| COc1ccc(/C=C/C(=O)OCC(=O)Nc2cccc(Oc3ccccc3)c2)c(OC)c1 | inactive |
| CCOc1ccc(N(Cc2ccccc2)C(=O)c2nc(S(C)(=O)=O)ncc2Cl)cc1 | 8.91 µM (active) |
| CC(C)C(=O)Nc1nc2c(s1)CC(C(C)(C)C)CC2 (centres undefined) | inactive |
| COc1cccc(C(=O)NCC(=O)OCc2cc(=O)n3ccsc3n2)c1 | inactive |
| C=C(C)CNC(=S)Nc1ccc(S(=O)(=O)Nc2cnc3ccccc3n2)cc1 | 11.2 µM (active) |
| CCOC(=O)c1[nH]c(C)c(CCC(=O)N2CCN(c3ccccc3)CC2)c1C | inactive |
| Cc1ccc(CNC(=O)C(=O)c2cn(CC(=O)N3CCOCC3)c3ccccc23)cc1 | inactive |
| S=C(NCc1ccc2c(c1)OCO2)NCc1ccco1 | 35.5 µM (active) |
| CCOC(=O)CSc1ccccn1 | inactive |
| O=C(Nc1ccc(CN2CCOCC2)cc1)c1cc(Cl)ccc1Cl | inactive |
| Cc1ccccc1NC(=O)Cn1c(=O)n(CCCCC(=O)NCc2ccccc2Cl)c(=O)c2ccccc21 | inactive |
| COc1cccc(-c2nc3n(n2)C(c2ccccc2Cl)C(C(N)=O)=C(C)N3)c1 (centres undefined) | inactive |
| CCCC(=O)NC(=S)Nc1ccc(CN2CCOCC2)cc1 | inactive |
| CCn1cc(C(=O)OCC(=O)Nc2cc(C)cc(C)c2)c(=O)c2ccc(C)nc21 | inactive |
| CCC(=NCCCO)c1c(O)n(-c2ccc(OC)cc2)c(=O)[nH]c1=O | inactive |
| NC(=O)CC[C@@H]1NC(=O)[C@H](CO)NC(=O)c2cc([N+](=O)[O-])cc(I)c2NCC[C@@H](C(N)=O)NC1=O | inactive |
| COc1ccccc1OCC(=O)OCc1cc(-c2ccco2)on1 | 56.2 µM (active) |
| CCN(C(=O)Cn1c(=O)nc(-c2ccccc2)c2cc(Cl)ccc21)c1cccc(C)c1 | inactive |
| O=C(OCCN1C(=O)c2ccccc2C1=O)Oc1ccccc1 | inactive |
| CCOC(=O)C1CCCN(C(=O)c2ccc(CS(=O)(=O)c3ccc(Br)cc3)o2)C1 (centres undefined) | 20 µM (active) |
| CN(C(=O)CSc1nnc(NC(=O)Nc2ccccc2)s1)c1ccccc1 | inactive |
| O=C(NCc1ccco1)C(c1ccncc1)N(C(=O)Cn1nnc2ccccc21)c1ccccc1 (centres undefined) | inactive |
| Cc1ccccc1CSc1nc2c([nH]c3ccccc32)c(=O)n1C | inactive |
| CCOC(=O)c1c(NC(=O)/C=C/c2ccc(OC)cc2)sc2c1CCC(C)C2 (centres undefined) | inactive |
